Measured values from PubChem BioAssay (NCATS).
Results filed as inconclusive are left out. A call without a number means that no potency is given here. Active and inactive are the calls of the source. Calls come from the whole dose curve; as a rule, active = well fitted curve in the direction sought with a large enough effect; inconclusive = small, poorly fitted or top-dose-only effect, or another doubt; inactive = no such curve, though single readings can be large; an effect the other way counts as inactive or inconclusive.

Experiments:
3D7 = test: qHTS profiling for inhibitors of Plasmodium falciparum proliferation (AID 504749); note: nearly all actives have a fitted effect of over 60% in size; note: potency is the fitted concentration of half-maximal effect; details: P. falciparum in erythrocytes, SYBR Green DNA, 72 h; series mostly up to 28.7 µM
In short: (§1)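 P. falciparum-infected erythrocytes (0.3% parasitemia, 2.5% hematocrit final) were exposed to compounds for 72 h at 37 C in 5% CO2, then lysed with SYBR Green buffer overnight at room temperature; parasite DNA fluorescence was normalized to artemisinin and DMSO controls.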

AS120 = test: as above; details: P. falciparum in erythrocytes, SYBR Green DNA, 72 h; series mostly up to 28.7 µM
In short: as §1

C2A = test: as above; details: P. falciparum in erythrocytes, SYBR Green DNA, 72 h; series mostly up to 28.7 µM
In short: as §1

CP203 = test: as above; details: P. falciparum in erythrocytes, SYBR Green DNA, 72 h; series mostly up to 28.7 µM
In short: as §1

CP211 = test: as above; details: P. falciparum in erythrocytes, SYBR Green DNA, 72 h; series mostly up to 28.7 µM
In short: as §1

CP237 = test: as above; details: P. falciparum in erythrocytes, SYBR Green DNA, 72 h; series mostly up to 28.7 µM
In short: as §1

CP265 = test: as above; details: P. falciparum in erythrocytes, SYBR Green DNA, 72 h; series mostly up to 28.7 µM
In short: as §1

CP268 = test: as above; details: P. falciparum in erythrocytes, SYBR Green DNA, 72 h; series mostly up to 28.7 µM
In short: as §1

CP269 = test: as above; details: P. falciparum in erythrocytes, SYBR Green DNA, 72 h; series mostly up to 28.7 µM
In short: as §1

CP286 = test: as above; details: P. falciparum in erythrocytes, SYBR Green DNA, 72 h; series mostly up to 28.7 µM
In short: as §1

CP305 = test: as above; details: P. falciparum in erythrocytes, SYBR Green DNA, 72 h; series mostly up to 28.7 µM
In short: as §1

CP315 = test: as above; details: P. falciparum in erythrocytes, SYBR Green DNA, 72 h; series mostly up to 28.7 µM
In short: as §1

CP325 = test: as above; details: P. falciparum in erythrocytes, SYBR Green DNA, 72 h; series mostly up to 28.7 µM
In short: as §1

ECU = test: as above; details: P. falciparum in erythrocytes, SYBR Green DNA, 72 h; series mostly up to 28.7 µM
In short: as §1

HB3 = test: as above; details: P. falciparum in erythrocytes, SYBR Green DNA, 72 h; series mostly up to 28.7 µM
In short: as §1

JCK = test: as above; details: P. falciparum in erythrocytes, SYBR Green DNA, 72 h; series mostly up to 28.7 µM
In short: as §1

N140 = test: as above; details: P. falciparum in erythrocytes, SYBR Green DNA, 72 h; series mostly up to 28.7 µM
In short: as §1

PAD = test: as above; details: P. falciparum in erythrocytes, SYBR Green DNA, 72 h; series mostly up to 28.7 µM
In short: as §1

[1] = S16 Schwann cell viability assay (CellTiter-Glo assay) (AID 624031); details: S16 rat Schwann cells viability, 24 h; series mostly up to 57.5 µM;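 note: native untransfected S16 rat Schwann cells; nearly all actives have a fitted effect of over 70% in size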
In short: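 Counter-screen for cytotoxicity: parental S16 rat Schwann cells lacking the PMP22 reporters, treated 24 h with compound, viability from cellular ATP by CellTiter-Glo luminescence, normalized to DMSO (0%) and no-cell wells.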

CP247 = test: qHTS profiling for inhibitors of Plasmodium falciparum proliferation (AID 504749); note: nearly all actives have a fitted effect of over 60% in size; note: potency is the fitted concentration of half-maximal effect; details: P. falciparum in erythrocytes, SYBR Green DNA, 72 h; series mostly up to 28.7 µM
In short: as §1

| Structure (SMILES) | Potency (3D7) | Potency (AS120) | Potency (C2A) | Potency (CP203) | Potency (CP211) | Potency (CP237) | Potency (CP265) | Potency (CP268) | Potency (CP269) | Potency (CP286) | Potency (CP305) | Potency (CP315) | Potency (CP325) | Potency (ECU) | Potency (HB3) | Potency (JCK) | Potency (N140) | Potency (PAD) | Potency [1] | Potency (CP247) |
| --- | --- | --- | --- | --- | --- | --- | --- | --- | --- | --- | --- | --- | --- | --- | --- | --- | --- | --- | --- | --- |
| C#C[C@]1(O)CC[C@H]2[C@H]3[C@H](CC[C@@]21C)C1=C(CC(=O)CC1)C[C@@H]3C | inactive | inactive | inactive | inactive | inactive | inactive | inactive | inactive | inactive | inactive | inactive | inactive | inactive | inactive | inactive | inactive | inactive | inactive |  |  |
| C[C@@H]1CCN(C(=O)[C@H](CCCNC(=N)N)NS(=O)(=O)c2cccc3c2NC[C@H](C)C3)[C@@H](C(=O)O)C1 | inactive | inactive | inactive |  | inactive | inactive | inactive | inactive | inactive | inactive | inactive |  | inactive | inactive | inactive | inactive | inactive | inactive | inactive | inactive |
| Nc1nc(Cl)nc2c1ncn2[C@@H]1O[C@H](CO)[C@H](O)C1F (some centres undefined) | inactive | inactive | inactive | inactive | inactive | inactive | inactive | inactive | inactive | inactive | inactive | inactive | inactive | inactive | inactive | inactive | inactive | inactive | inactive | inactive |
| CC1CCC(O)C/C1=C\C=C1/CCCC2(C)C1CCC2C(C)/C=C/C(C)C(C)C (centres undefined) |  | inactive | inactive | inactive | inactive | inactive | inactive | inactive | inactive | inactive | inactive | inactive | inactive |  | inactive | inactive |  |  |  |  |
| COc1ccc2cc1Oc1cc3c(cc1OC)CC[N+](C)(C)C3Cc1ccc(cc1)Oc1c(OC)c(OC)cc3c1C(C2)[N+](C)(C)CC3 (centres undefined) | inactive | inactive | inactive | inactive | inactive | inactive | inactive | inactive | inactive | inactive | inactive | inactive | inactive | inactive | inactive | inactive | inactive | inactive | inactive |  |
| Cc1cnc(C(=O)O)cn1 | inactive | inactive | inactive | inactive | inactive | inactive | inactive | inactive | inactive | inactive | inactive | inactive | inactive | inactive | inactive | inactive | inactive | inactive | inactive | inactive |
| CCOC(=O)C(CCc1ccccc1)NC(C)C(=O)N1Cc2cc(OC)c(OC)cc2CC1C(=O)O (centres undefined) | inactive | 5.01 µM (active) |  | inactive | inactive | inactive | inactive | inactive | inactive | inactive | inactive | inactive | inactive | 5.01 µM (active) |  |  | 3.55 µM (active) | 4.47 µM (active) | inactive |  |
| O=C(O)CC(O)CC(O)/C=C/c1c(C2CC2)nc2ccccc2c1-c1ccc(F)cc1 (centres undefined) | inactive | inactive | inactive | inactive | inactive | inactive | inactive | inactive | inactive | inactive | inactive | inactive | inactive | inactive | inactive | inactive | inactive | inactive | inactive | inactive |
| Nc1nc2[nH]cc(CCc3ccc(C(=O)NC(CCC(=O)O)C(=O)O)cc3)c2c(=O)[nH]1 (centres undefined) | 8.91 µM (active) |  | 0.316 µM (active) |  | 3.79 µM (active) | 0.0794 µM (active) |  |  |  |  |  | 0.953 µM (active) |  | 0.199 µM (active) | 0.0708 µM (active) | 5.62 µM (active) | 3.16 µM (active) | 0.224 µM (active) | inactive | 0.199 µM (active) |
| O=c1[nH]c(=O)n(C2C[C@H](O)[C@@H](CO)O2)cc1C(F)(F)F (some centres undefined) | inactive | inactive | inactive | inactive | inactive | inactive | inactive | inactive | inactive | inactive | inactive | inactive | inactive | inactive | inactive | inactive | inactive | inactive | inactive | inactive |
| C=C1[C@@H]2CC[C@H](C2)C1(C)C | inactive | inactive | inactive | inactive | inactive | inactive | inactive | inactive | inactive | inactive | inactive | inactive | inactive | inactive | inactive | inactive | inactive | inactive | inactive | inactive |
| OCC1O[C@@H](O[C@@H]2C(CO)OC(O)C(O)C2O)C(O)C(O)C1O (some centres undefined) | inactive | inactive | inactive | inactive | inactive | inactive | inactive | inactive | inactive | inactive | inactive | inactive | inactive | inactive | inactive | inactive | inactive | inactive | inactive | inactive |
| CC1CN(c2c(F)c(N)c3c(=O)c(C(=O)O)cn(C4CC4)c3c2F)CC(C)N1 (centres undefined) | inactive | inactive | inactive | inactive | inactive | inactive | inactive | inactive | inactive | inactive | inactive | inactive | inactive | inactive | inactive | inactive | inactive | inactive | inactive | inactive |
| COc1ccc(C(=O)/C(Br)=C/C(=O)O)cc1 |  |  | inactive | inactive |  | inactive | inactive | inactive |  | inactive |  | inactive | inactive |  | inactive | inactive | inactive | inactive | inactive | inactive |
| CCCC(=O)Nc1c(I)cc(I)c(C[C@H](CC)C(=O)O)c1I | inactive | inactive | inactive | inactive | inactive | inactive | inactive | inactive | inactive | inactive | inactive | inactive | inactive | inactive | inactive | inactive | inactive | inactive | inactive | inactive |
| COc1cccc2c1C(=O)c1c(O)c3c(c(O)c1C2=O)C[C@@](O)(C(=O)CO)C[C@@H]3OC1CC(N)C(O)C(C)O1 (some centres undefined) | 1 µM (active) | 2.24 µM (active) | 2.24 µM (active) | 4.78 µM (active) | 1.69 µM (active) | 0.891 µM (active) | 3.98 µM (active) | 3.79 µM (active) | 3.38 µM (active) | 0.398 µM (active) | 3.38 µM (active) | 6.75 µM (active) | 3.79 µM (active) | 3.16 µM (active) | 2 µM (active) | 12.6 µM (active) | 2.51 µM (active) | 2.24 µM (active) | inactive | 2.24 µM (active) |
| CC1(C)CC1C(=O)N/C(=C/CCCCSCC(N)C(=O)O)C(=O)O (centres undefined) | inactive | inactive | inactive | inactive | inactive | inactive | inactive | inactive | inactive | inactive | inactive | inactive | inactive | inactive | inactive | inactive | inactive | inactive | inactive | inactive |
| CCN(CC)CCOCCOC(=O)C(CC)(CC)c1ccccc1 (tested in a mixture with another compound) | inactive |  |  | 4.26 µM (active) |  |  | 1.12 µM (active) |  |  |  | 8.49 µM (active) | inactive |  | inactive |  | inactive |  | inactive | inactive | inactive |
| C=C1CC2C3C=C(C)C4=CC(=O)CCC4(C)C3CCC2(C)[C@@]1(OC(C)=O)C(C)=O (some centres undefined) |  | inactive | inactive |  |  | inactive | inactive |  |  |  |  |  |  | inactive |  | inactive | inactive |  |  | inactive |
